Data: the antibiotic and cytotoxicity screens of Wong et al. (2023)
Out of some 39,000 compounds screened, about 3,300 (8.5%) were called active. What follows is part of a selection rich in actives, with near analogues and random picks from the rest.

test system: HepG2; assay: cytotoxicity call (relative viability < 0.9); settings: 10 µM

SMILES	cytotoxicity call
O=c1cn[nH]c(Nc2ccccc2)n1	inactive
COc1ccc(S(=O)(=O)N(C)C[C@@H]2Oc3ccc(NC(=O)CCCN(C)C)cc3C(=O)N([C@@H](C)CO)C[C@H]2C)cc1	inactive
C[C@@H]1CCCCO[C@@H](CN(C)C(=O)Nc2ccc3c(c2)OCO3)[C@@H](C)CN([C@@H](C)CO)C(=O)c2cc(NC(=O)Nc3ccc(C(F)(F)F)cc3)ccc2O1	inactive
ON/C=N\c1nonc1-c1cccnc1	inactive
S=C1NCN(C2CCCC2)CN1	inactive
COc1cccc2c1C(=O)c1c(O)c3c(c(O)c1C2=O)CC(O)(C(=O)CO)CC3OC1CC(N)C(O)C(C)O1 (stereo unspecified) [listing 2 of 2 here]	active
CN1CCN(C(=O)C[C@@H]2CC[C@H]3[C@@H](COC[C@H](O)CN3Cc3ccc(Oc4ccccc4)cc3)O2)CC1	inactive
CSCCC(NC(=O)C(Cc1c[nH]c2ccccc12)NC(=O)CCNC(=O)OC(C)(C)C)C(=O)NC(CC(=O)O)C(=O)NC(Cc1ccccc1)C(N)=O (stereo unspecified)	inactive
CCCCN1CC=C[C@@]23O[C@@H]4C=CCCOC(=O)[C@@H]4[C@H]2C(=O)N([C@@H](C)CO)[C@@H]3C1=O	inactive
CCOC(=O)c1c(CN2CCN(c3ccccc3)CC2)n(-c2ccccc2)c2cc(Br)c(O)cc12	inactive
C[C@H](CO)N1C[C@H](C)[C@@H](CN(C)C(=O)Nc2cccc(Cl)c2Cl)OCc2ccccc2-c2ccccc2C1=O	inactive
COc1ccc(CN(C)C[C@H]2OCCCC[C@@H](C)Oc3ccc(NC(=O)Nc4cccc5ccccc45)cc3C(=O)N([C@@H](C)CO)C[C@H]2C)cc1	active
COc1cc(CO)cc(I)c1O[C@H]1C=C(C(=O)NCCO)C[C@@H](NC2CCCCCC2)[C@@H]1O	active
C[C@H]1CN([C@@H](C)CO)C(=O)Cc2cc(NC(=O)NC3CCCCC3)ccc2O[C@@H]1CN(C)Cc1ccc(C(=O)Nc2ccccc2N)cc1	inactive
O=C(C[C@H]1CC=CCC[C@H](Cc2ccc(F)cc2)C(=O)OC[C@H](Cc2ccccc2)NC1=O)NCCO	inactive
C[C@H](CO)N1C[C@H](C)[C@@H](CN(C)S(=O)(=O)c2cccs2)Oc2ccc(NC(=O)Nc3cccc4ccccc34)cc2C1=O	inactive
C[C@H](CO)N1C[C@H](C)[C@H](CN(C)Cc2ccc(C(=O)Nc3ccccc3N)cc2)Oc2c(NC(=O)C3CCCCC3)cccc2C1=O	inactive
C[C@H]1COC(=O)[C@@H](Cc2ccc(F)cc2)CCC=CC[C@@H](CC(=O)N[C@H](CO)Cc2ccccc2)C(=O)N1	inactive
O=C1OCCN/C1=C/C(=O)c1ccccc1	active
C[C@H]1CCCCO[C@@H](CN(C)Cc2ccc3c(c2)OCO3)[C@@H](C)CN([C@@H](C)CO)C(=O)c2cc(NS(=O)(=O)c3ccc(Cl)cc3)ccc2O1	inactive
Cc1noc(C)c1NC(=O)Nc1ccc2c(c1)CC(=O)N([C@@H](C)CO)C[C@@H](C)[C@@H](CN(C)Cc1ccc(-c3ccccc3)cc1)O2	active
C[C@@H]1CCCCO[C@@H](CN(C)C(=O)Nc2ccc3c(c2)OCO3)[C@H](C)CN([C@H](C)CO)C(=O)c2cc(NS(=O)(=O)c3ccccc3)ccc2O1	inactive

SMILES	cytotoxicity call
CCCNC(=O)N1C[C@]2(CN(C2)S(=O)(=O)c2ccccc2)c2c(n(c3cc(ccc23)OC)C)[C@@H]1CO	inactive
C[C@H](CO)N1C[C@H](C)[C@@H](CN(C)C(=O)Nc2ccc(C(F)(F)F)cc2)Oc2c(NC(=O)Nc3ccc(C(F)(F)F)cc3)cccc2C1=O	active
C[C@H](CO)N1C[C@H](C)[C@@H](CN(C)S(=O)(=O)c2cn(C)cn2)Oc2ccc(NC(=O)CCN3CCOCC3)cc2C1=O	inactive
CC(=O)OC[C@H]1O[C@@H](n2cc(C)c(=O)[nH]c2=O)C[C@@H]1OC(C)=O	inactive
C/C=C/c1cnc2c(c1)C(=O)N([C@@H](C)CO)C[C@H](C)[C@@H](CN(C)S(=O)(=O)c1ccc(OC)cc1)O2	inactive
COc1ccccc1C#Cc1cnc2c(c1)C(=O)N([C@@H](C)CO)C[C@@H](C)[C@@H](CN(C)C(=O)CC1CC1)O2	inactive
COc1ccc(NC(=O)Nc2ccc3c(c2)C(=O)N([C@@H](C)CO)C[C@H](C)[C@H](CN(C)S(=O)(=O)c2cccs2)OCCCC[C@@H](C)O3)cc1	inactive
C[C@@H]1CN([C@H](C)CO)C(=O)Cc2cc(NC(=O)Nc3ccc(C(F)(F)F)cc3)ccc2O[C@@H]1CN(C)Cc1ccccc1	active
C[C@@H]1C(=O)O[C@@H]2C[C@@](C)(O)[C@H]3C[C@H]4O[C@@]4(C)[C@@]3(O)C(=O)[C@@H]12	inactive
CO[C@@H](CN(C)C(=O)c1ccccc1F)[C@H](C)CN([C@@H](C)CO)S(=O)(=O)c1ccc(Cl)cc1	inactive
COc1ccc(S(=O)(=O)N(C)C[C@@H]2Oc3ccc(NS(=O)(=O)c4cccs4)cc3C(=O)N([C@H](C)CO)C[C@H]2C)cc1	inactive
CC(=O)Nc1nonc1N1CCCC1=O	inactive
C[C@@H]1CN([C@H](C)CO)S(=O)(=O)c2ccc(C#Cc3ccncc3)cc2O[C@@H]1CN(C)C(=O)C1CCCCC1	active
CCCNC(=O)Nc1ccc2c(c1)OC[C@H](C)N(C(=O)C1CCOCC1)C[C@H](C)[C@H](OC)CN(C)C2=O	inactive
Cc1ccc(S(=O)(=O)Nc2ccc3c(c2)C(=O)N([C@@H](C)CO)C[C@@H](C)[C@H](CN(C)C(=O)Cc2ccccc2)OCCCC[C@H](C)O3)cc1	inactive
Cc1noc(C)c1S(=O)(=O)N(C)C[C@@H]1OCCCC[C@@H](C)Oc2ccc(NC(=O)Nc3ccccc3)cc2C(=O)N([C@H](C)CO)C[C@H]1C	inactive
Cc1cc(C(=O)Nc2cccc3c2O[C@@H](CN(C)Cc2ccccc2)[C@@H](C)CN([C@H](C)CO)C3=O)n(C)n1	inactive
C[C@@H]1CN([C@@H](C)CO)C(=O)Cc2cc(NC(=O)CCN3CCOCC3)ccc2O[C@@H]1CN(C)CC1CC1	inactive
C[C@H]1CN([C@@H](C)CO)C(=O)c2cc(C#CC3(O)CCCC3)cnc2O[C@@H]1CN(C)S(=O)(=O)c1ccc(F)cc1	inactive
O=C(Cc1ccccn1)NCC[C@@H]1CC[C@H](NC(=O)CN2CCOCC2)[C@@H](CO)O1	inactive
CC(C)NC(=O)Nc1ccc2c(c1)C(=O)N([C@H](C)CO)C[C@H](C)[C@H](CN(C)C(=O)Nc1cccc3ccccc13)OCCCC[C@H](C)O2	active
C[C@@H]1CN([C@H](C)CO)C(=O)c2cc(NS(=O)(=O)c3cccs3)ccc2O[C@@H](C)CCCCO[C@H]1CN(C)Cc1ccc(C(F)(F)F)cc1	active

SMILES	cytotoxicity call
CC(C)(C)[S@](=O)N1Cc2cc(C(=O)NCCN3CCCCC3)nc(-c3cccc(-c4ccc(C#N)cc4)c3)c2[C@@H]1CCO	inactive
C[C@@H]1CCCCO[C@H](CN(C)Cc2ccc3c(c2)OCO3)[C@H](C)CN([C@H](C)CO)C(=O)c2cc(NC(=O)Nc3ccc(F)cc3)ccc2O1	inactive
C[C@H]1CCCCO[C@@H](CN(C)C)[C@@H](C)CN([C@@H](C)CO)C(=O)c2cc(NC(=O)Nc3ccc(C(F)(F)F)cc3)ccc2O1	active
COCC(=O)Nc1ccc2c(c1)C(=O)N(C)[C@@H]1CC[C@H](CC(=O)NCc3ccc(OC)cc3)O[C@H]1CO2	inactive
COc1cccc2c1C(=O)c1c(O)c3c(c(O)c1C2=O)CC(O)(C(=O)CO)CC3OC1CC(N)C(O)C(C)O1 (stereo unspecified) [listing 1 of 2 here]	active
O=C(NC(CO)C(O)c1ccc([N+](=O)[O-])cc1)C(Cl)Cl (stereo unspecified)	active
C[C@@H]1CN([C@@H](C)CO)C(=O)c2cc(NC(=O)Nc3ccc4c(c3)OCO4)ccc2O[C@@H](C)CCCCO[C@@H]1CN(C)S(=O)(=O)c1ccc(F)cc1	inactive
C[C@@H]1CN([C@H](C)CO)C(=O)c2cc(NC(=O)CCC(F)(F)F)ccc2O[C@H]1CN(C)Cc1ccc(C(F)(F)F)cc1	inactive
COc1ccc(S(=O)(=O)Nc2ccc3c(c2)C(=O)N([C@H](C)CO)C[C@@H](C)[C@@H](CN(C)Cc2ccc(C(F)(F)F)cc2)OCCCC[C@H](C)O3)cc1	inactive
C[C@@H]1CCCCO[C@H](CN(C)S(C)(=O)=O)[C@H](C)CN([C@@H](C)CO)C(=O)c2cc(N(C)C)ccc2O1	inactive
CC(C)NC(=O)[C@H]1CC[C@@H](n2c(NC(=O)c3ccc(F)cc3)nc3ccc(CN4CCC(C(C)(C)O)CC4)cc32)CC1	active
C[C@@H]1CN([C@H](C)CO)C(=O)c2cccc(NS(=O)(=O)c3ccc(Cl)cc3)c2O[C@@H]1CN(C)Cc1ccc(C(F)(F)F)cc1	inactive
COc1ccc2c(c1)OCc1c-2oc2cc(OC)ccc12	inactive
COCC(=O)Nc1c(I)c(C(=O)NC[C@@H](O)CO)c(I)c(C(=O)N(C)C[C@@H](O)CO)c1I	inactive
C[C@@H]1CN([C@H](C)CO)C(=O)Cc2cc(NC(=O)NC3CCCCC3)ccc2O[C@@H]1CN(C)C(=O)Nc1ccc(C(F)(F)F)cc1	inactive
CO[C@@H]1CN(C)C(=O)c2cc(NC(=O)Nc3ccccc3F)ccc2OC[C@@H](C)N(Cc2ccccc2C(=O)O)C[C@H]1C	inactive
O=C(C[C@@H]1C[C@@H]2c3cc(NC(=O)C4CCOCC4)ccc3O[C@@H]2[C@@H](CO)O1)NCc1cc(F)ccc1F	inactive
O=C(C[C@H]1CC[C@H]2[C@@H](COC[C@H](O)CN2C(=O)Nc2ccc(C(F)(F)F)cc2)O1)NCCc1ccncc1	inactive
CC1(C)C=Cc2c(nc3ccccc3c2NCc2ccccc2)C1	active
COc1cccc(NC(=O)N(C)C[C@H]2Oc3cc(C#CC4(O)CCCC4)ccc3S(=O)(=O)N([C@H](C)CO)C[C@@H]2C)c1	inactive
C[C@@H]1CCCCO[C@H](CN(C)Cc2ccc(C(F)(F)F)cc2)[C@H](C)CN([C@@H](C)CO)C(=O)c2cc(NC(=O)CCCN(C)C)ccc2O1	active
C[C@H]1CN([C@@H](C)CO)C(=O)c2cccc(NC(=O)Nc3ccc4c(c3)OCO4)c2O[C@H]1CN(C)Cc1ccc(C(F)(F)F)cc1	inactive
